Bioassay records (PubChem BioAssay)
TGFb inhibitor: qHTS for Inhibitors of TGF-b; HepG2 CAGA-GFP TGF-b/SMAD3 reporter, GFP fluorescence, 18 h; TGF-beta stimulated, 500 pg/mL final; Potency, µM (doses to about 46.1 µM), for the others: at the highest dose activity, negative = inhibition, usual class: inhibitors; 410,000 tested, 1.2% active; AID 588855, 2011; also: potency is read from the fitted curve at half-maximal effect; % is scaled to controls: 0 for no effect and ±100 for the full control effect; nearly all actives have a fitted effect of over 65% in size
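GFP signal (ex488/em500-530) from TGF-beta-stimulated HEPG2 CAGA-GFP cells, 500 pg/mL final, 18 h at 37 degrees C in DMEM plus 1% FBS, normalized to unstimulated and DMSO-stimulated controls.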
HepG2 viability: qHTS for Inhibitors of TGF-b: Cytotox Counterscreen. AID 588856, 2011. HepG2 CAGA-GFP viability, ATP luminescence, 18 h. 410,000 tested, 0.76% active. Potency, µM (titrated, usually from 46.1 µM), for inactives: top-dose activity change, negative = cytotoxicity, hits mostly cytotoxic; also: potency is read from the fitted curve at half-maximal effect
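HepG2 CAGA-GFP cells (1000/well, DMEM with 1% FBS) received compound, then TGF-beta at 500 pg/mL final, and were incubated 18 hours at 37 degrees C. Viability was read by CellTiter-Glo luminescence. Media-only wells were set as complete cell-killing and DMSO as no toxicity.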
S2 tox: Viability Counterscreen for Primary qHTS for Inhibitors of ATXN expression. S2 cells (HEK-293 line with an ATXN2-luciferase reporter) viability, CellTiter-Fluor protease fluorescence, 24 h. Potency, µM (titrated, usually from 56.7 µM), most hits filed as cytotoxic. 400,000 tested, 0.49% active. AID 651635, 2014; also: potency is read from the fitted curve at half-maximal effect; nearly all actives have a fitted effect of over 40% in size
IL1B secr inh: qHTS for Inhibitors of Inflammasome Signaling: IL-1-beta AlphaLISA Primary Screen; activity change, % at 57.5 µM; 360,000 tested, 4.7% active; THP-1 LPS/ATP IL-1B secretion, AlphaLISA, 16 h; stronger effect = lower value; in the data active = activity change below about -50%; inconclusive = mostly about -30% to -49%; also: % is scaled to controls: 0 for no effect and ±100 for the full control effect
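THP-1 cells pretreated 1 hr with compounds (up to 57.5 uM final), then stimulated with LPS (250 ng/mL final) plus ATP (1.25 mM final); secreted IL-1B measured by AlphaLISA after 16 hr, decreased signal indicating inhibition.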
ATXN2 expr inh: Primary qHTS for Inhibitors of ATXN expression; Potency, µM (titrated, usually from 57 µM), for the others: at the top dose activity change, negative = inhibition, usual class: inhibitors; 360,000 tested, 0.72% active; AID 1745845, 2022; HEK-293 ATXN2-luciferase reporter, luminescence, 24 h; also: potency is read from the fitted curve at half-maximal effect; % is scaled to controls: 0 for no effect and ±100 for the full control effect; nearly all actives have a fitted effect of over 55% in size
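ATXN2-luciferase reporter cells (luciferase flanked by upstream and downstream ATXN2 gene portions) were treated 24 h at 37 °C with compounds at up to 57 uM. SteadyGlo luminescence gave expression; GF-AFC fluorescence gave viability.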
Numbers without * were called inactive; i = inactive; ? = inconclusive; . = not tested or not shown. Only some compounds are listed: those with a hit (about 5.7% of all), similar ones and a draw of the others. Unless noted, calls follow the shape of the dose curve; as a rule, active = well fitted curve in the direction sought with a large enough effect; inconclusive = small, poorly fitted or top-dose-only effect, or another doubt; inactive = no such curve, though single readings can be large; an effect the other way counts as inactive or inconclusive.

SMILES	TGFb inhibitor	HepG2 viability	S2 tox	IL1B secr inh	ATXN2 expr inh
COc1ccc(C2=Nn3c([n+](C)c4ccccc43)SC2)cc1	?	-6%	?	-16	.
Cc1ccccc1NC(=O)C(=O)NCC(c1ccc2c(c1)OCO2)N1CCN(c2ccccc2)CC1 (stereo not drawn)	-2%	-3%	.	.	.
O=c1[nH]c2cc([N+](=O)[O-])ccc2c2ccccc12	-6%	4%	i	-3	-39%
COc1ccc(NC(=O)Nc2ccc(OC)cc2)cc1	3%	15%	i	3	30%
COc1ccc2oc(C(=O)OCC(=O)NCCc3ccccc3)c(C)c2c1	5%	9%	i	4	0%
COc1cc2nc(N3CCCN(C)CC3)nc(NC3CCN(C)C3)c2cc1OC (stereo not drawn)	?	-9%	.	.	.
O=C1[C@H](Cc2ccccc2)NCCCC[C@@H](c2ccc(Cl)cc2)N1Cc1ccccc1	?	-68%	?	-53*	?
O=C(c1c[nH]c2ccccc12)C(Cl)c1ccccc1 (stereo not drawn)	?	-1%	?	-73*	.
Cc1ccc(-c2noc(-c3ccccc3NC(=O)C3CC(=O)N(c4ccc(C)cc4)C3)n2)cc1 (stereo not drawn)	6%	16%	i	.	20%
C=CCCN(C(C)C(=O)OC)S(=O)(=O)c1ccccc1Br (stereo not drawn)	-10%	1%	.	.	.
CC(c1nc2ccccc2[nH]1)n1c(=O)c(-c2cccnc2)nc2ccccc21 (stereo not drawn)	.	.	.	-88*	.
CCOC(=O)c1c(C)n(-c2ccc(OC)cc2)c2ccc(O)c(CN(C)C)c12	?	-42%	?	-30	?
CCN1C(=NCCCOC(C)C)N[C@@H](CCc2ccccc2)[C@H](C(=O)NCCCOC(C)C)[C@H]1C	?	-29%	?	-58*	?
CC(C)c1cc(-c2nc(-c3ccc(Cl)cc3)no2)n[nH]1	?	-90%	.	.	.
COc1cccc(C(=O)NCC2Cc3cccc(-c4cccnc4)c3O2)c1 (stereo not drawn)	.	.	i	.	.
O=C(/C=C/c1cccc(C(F)(F)F)c1)Nc1cccc(C(F)(F)F)c1	?	-99%	?	-92*	?
O=c1cc(-c2ccc(O)cc2)oc2ccccc12	1%	2%	i	5	0%
CCOC(=O)C1=C(COC(=O)CNS(=O)(=O)c2ccc(C)cc2)NC(=O)NC1C (stereo not drawn)	25%	-8%	i	i	4%
O=C(Cn1c(=O)nc(-c2ccccc2)c2ccccc21)NCc1ccccc1Cl	0%	-14%	.	.	.
COCCNc1oc(-c2ccccc2Cl)nc1S(=O)(=O)c1ccc(C)cc1	-4%	-4%	i	-57*	7%
CC(C(=O)NCCS(=O)(=O)c1ccc(Br)cc1)S(=O)(=O)c1ccc(Cl)cc1 (stereo not drawn)	0%	-29%	i	-50*	2%
CC(C)CNS(=O)(=O)c1cc(C(=O)OCC(=O)c2ccc3c(c2)OCCO3)c(Cl)cc1Cl	-8%	-28%	i	-240*	.
Nc1[nH]nc2ncc3cc4ccccc4nc3c12	?	7%	i	-95*	-36%
Cc1cc(Br)ccc1NC(=O)c1cc2c(=O)n(C)c3cc(Cl)ccc3c2s1	4%	-11%	i	.	5%
CCOC(=O)N1CCN(c2ncnc3c2[nH]c2ccc(F)cc23)CC1	-6%	-28%	?	-3	?
SMILES	TGFb inhibitor	HepG2 viability	S2 tox	IL1B secr inh	ATXN2 expr inh
Cc1ccc(N(CC(=O)N2CCN(c3cc(C)ccc3C)CC2)S(=O)(=O)c2c(C)nn(C)c2C)cc1	?	-77%	?	.	?
CC(=O)c1ccc(Nc2cc(C)nc3c(C)cccc23)cc1	-19%	-21%	?	-7	.
O=C(NC1=C(Nc2ccc(F)cc2)C(=O)c2ccccc2C1=O)c1ccc(Cl)cc1	11µM*	11µM*	i	30	-10%
CCN(CC)CCNC(=O)c1ccc(NC(=O)c2ccc(C(=O)c3ccccc3)cc2)cc1	?	-40%	i	-69*	?
O=C(Nc1ccc(N2CCN(C(=O)c3ccc(Cl)cc3)CC2)cc1)c1ccc(Br)o1	-23%	-18%	i	-69*	-22%
COc1cccc(C(=O)NCC2Cc3cccc(-c4nc(C)cnc4C)c3O2)c1OC (stereo not drawn)	.	.	i	.	.
COC(=O)c1c(OCc2ccccn2)cc(=O)n2c1CCN(Cc1ccc3nsnc3c1)CC2	.	.	i	.	.
Cc1cccc(CN2CC34C=CC(CC3S2(=O)=O)O4)c1 (stereo not drawn)	2%	3%	.	.	.
O=C(CN1C(=O)COc2ccc(S(=O)(=O)N3CCCC3)cc21)NCCc1ccc(Cl)cc1	?	-1%	.	.	.
c1ccc(-c2nnc(-c3ccccn3)s2)nc1	-13%	-6%	i	-10	8.9µM*
CCc1ccc(-c2csc3ncn(CC(=O)NCc4ccco4)c(=O)c23)cc1	?	-17%	i	-74*	-14%
N#Cc1ccccc1CSC1=NCCS1	6%	8%	i	-89*	.
COCCOC(=O)c1c(C)oc2ccc(NS(=O)(=O)c3ccccc3)cc12	-2%	-7%	i	-5	-3%
CCCCNCC(O)(c1ccc(Cl)cc1)c1ccc(Cl)cc1	-9%	-4%	?	-132*	?
CO[C@@H]1[C@@H](OC2OC(C)C(OC3CC(C)(O)C(OC(=O)CC(C)C)C(C)O3)C(N(C)C)C2O)[C@@H](CC=O)C[C@@H](C)C(=O)/C=C\C2O[C@H]2C[C@@H](C)OC(=O)C[C@H]1OC(C)=O (stereo partly drawn)	?	2%	.	.	.
CCOC(=O)c1ccc(NC(=O)c2c(NCc3sccc3C)sc3c2CCC(C)C3)cc1 (stereo not drawn)	14µM*	-39%	?	.	-32%
COCCC1CCCCN1Cc1nc(N2CCCC2)c2cc(OC)c(OC)cc2n1 (stereo not drawn)	.	.	i	.	.
